HT1080 IDH1KD tx: toxicity to HT-1080 IDH1 knockdown cells (counter line) | actives 2% (n = 360,000) | Potency, µM (highest dose often 46.1 µM), hits mostly cytotoxic | HT-1080 IDH1 knockdown viability, ATP luminescence, 48 h | AID 686971
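% activity derives from luminescence (CellTiter-Glo), normalised to DMSO and no-cell wells. HT-1080-IDH1KD cells, 750/well, had 48 h compound exposure at 37 °C.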
HT1080-NT tox: kills 2HG-producing HT-1080-NT fibrosarcoma cells; HT-1080-NT fibrosarcoma viability, CellTiter-Glo ATP luminescence, 48 h; Potency, µM (series often up to 46.1 µM), most hits filed as cytotoxic; actives 1.6% (n = 360,000); AID 686970;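 note: NT is the 2HG producing partner of a matched IDH1 knockdown line; nearly all actives have a fitted effect of over 55% in size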
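Toxicity toward the 2HG-producing NT line was scored as %Activity, normalised to DMSO and no-cell wells, from CellTiter-Glo luminescence after 48 hours' treatment.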
TDP1 cell noCPT: qHTS for Inhibitors of human tyrosyl-DNA phosphodiesterase 1 (TDP1): qHTS in cells in absence of CPT; DT40 Tdp1-/- hTDP1 cells, no CPT, ATP luminescence, 48 h; Potency, µM (series often up to 46.2 µM), usual class: inhibitors; actives 15% (n = 420,000); AID 686978, 2013; note: nearly all actives have a fitted effect of over 55% in size
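Luminescent ATP content (CellTiter-Glo) served as the growth readout. Knockout chicken DT40 cells expressing human TDP1 were exposed to compounds without camptothecin for a minimum 48 hr at 37 °C.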
IL1B secr inh: blocks inflammasome-driven IL-1 beta release; THP-1 LPS/ATP IL-1B secretion, AlphaLISA, 16 h; hits give low values; activity change, % at 57.5 µM; actives 4.7% (n = 360,000); AID 743279; in the data active = activity change below about -50%; inconclusive = mostly about -30% to -49%
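Secreted IL-1B measured by AlphaLISA bead assay after 16 h compound exposure of THP-1 cells; compounds (final up to 57.5 uM) added 1 h before LPS (250 ng/mL) and ATP (1.25 mM) stimulation; lower signal means less secretion.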
DT40 TDP1 CPT: growth inhibition of DT40 Tdp1-/-;hTDP1 cells with camptothecin (screen for TDP1 inhibitors) | chicken DT40 Tdp1-/-;hTDP1 cells + 20 nM CPT, ATP luminescence, 48 h | Potency, µM (highest dose often 46.2 µM), most hits filed as inhibitors | actives 12% (n = 420,000); note: nearly all actives have a fitted effect of over 55% in size
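Chicken DT40 Tdp1-/- cells stably complemented with human TDP1 were seeded at 400 cells/well in medium containing 20 nM camptothecin, exposed to pin-transferred compounds, and grown at 37 °C for at least 48 hr. Viability was read as ATP luminescence.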
Numbers stand for hits; i = inactive; ? = inconclusive; nt = no result given; [ ] = remark or other dose. Sampled rows, rich in hits. Any-hit rate of the full collection: about 19%. Unless noted, calls come from the whole dose curve; as a rule, active = well fitted curve in the direction sought with a large enough effect; inconclusive = small, poorly fitted or top-dose-only effect, or another doubt; inactive = no such curve, though single readings can be large; an effect the other way counts as inactive or inconclusive.

SMILES	HT1080 IDH1KD tx	HT1080-NT tox	TDP1 cell noCPT	IL1B secr inh	DT40 TDP1 CPT
Cc1cc(C)c2[nH]c(=O)c(CN(CC3CCCO3)S(=O)(=O)c3ccc4c(c3)OCCO4)cc2c1 (stereo not given)	i	i	23µM	?	?
CCOc1ccccc1C(=O)N1CCOCC1	i	i	i	i	i
Cc1nnc(NCc2n[nH]c(=O)c3ccccc23)c2ccccc12	11µM	16µM	10µM	-101	5.8µM
O=S(=O)(NCc1cn2ccsc2n1)c1ccc2c(c1)OCCO2	i	i	23.1µM	i	?
CCOc1ccc(CCNC(=O)c2cccc(C#N)c2)cc1OCC	i	i	?	i	i
CC1(C)C(O)CC[C@]2(C)C1CC[C@@]1(C)C2C(=O)C=C2[C@@H]3C[C@@](C)(C(=O)O)CC[C@@]3(C)CCC21C (stereo not given in full)	nt	nt	i	nt	i
O=C(Cn1nnc(-c2cccc(C(F)(F)F)c2)n1)NCc1ccc(F)cc1	nt	nt	i	nt	i
CCOc1ccc(Cc2n[nH]c(=S)n2Cc2ccccc2)cc1	i	i	16µM	i	?
CC1CN(Cc2ccccc2)C(C)CC1O (stereo not given)	i	i	i	i	i
C/C(=N\NC(=O)Cc1ccc(F)cc1)c1ccc(O)cc1	i	i	?	i	i
Cc1ccc2c(c1)C(=O)C(=O)N2c1ccc(C(F)(F)F)cc1	i	i	i	i	i
Cc1cc(N=Nc2ccccc2)c(NCC(O)C(O)C(O)CO)cc1C (stereo not given)	i	i	i	?	i
NC(=O)C(C1=CCCCC1)c1ccccc1 (stereo not given)	i	i	i	i	i
O=C(CNc1cccc(S(=O)(=O)N2CCCC2)c1)Nc1ccc(F)cc1F	i	i	?	i	?
Cc1ccc(-c2nnc(N3CCN(C(=O)Cn4c(=O)n(C)c5ccccc54)CC3)c3ccccc23)cc1	i	i	16.4µM	i	?
CCOC(=O)C(=CNNc1cccc(Cl)c1)C(=O)OCC	i	i	20.6µM	i	11.6µM
CCCCCOc1ccc(NC(=O)C(=O)NCCCn2ccnc2)cc1	i	i	18.4µM	i	?
CCCCc1c(C)[nH]c(=S)[nH]c1=O	i	i	i	i	i
Cc1c(-c2nc(N)nc(Nc3ccccc3F)n2)oc2ccccc12	i	i	18µM	i	?
Cc1occc1C(=O)/C(C#N)=C/c1ccc(O)c(Br)c1	i	i	i	i	i
O=C(Nc1ccccc1C(=O)NCc1cccnc1)c1ccccc1F	i	i	i	i	i
Cc1ccc(-n2nnnc2CNC(=O)c2cc(C(F)(F)F)cc(C(F)(F)F)c2)cc1C	nt	nt	16µM	nt	?
Cc1cc2oc(=O)cc(-c3ccccc3)c2c(C)c1-c1ccc(C#N)cc1	i	i	16µM	i	16µM
COc1ccc(NC(=O)CCn2nc(C)cc2C)cc1	i[9.24 µM]	i	i	i	i
Cc1ccc(N2CCN(C(=O)C3CCN(S(=O)(=O)c4ccc5c(c4)oc(=O)n5C)CC3)CC2C)cc1 (stereo not given)	nt	nt	3.7µM	nt	5.8µM
SMILES	HT1080 IDH1KD tx	HT1080-NT tox	TDP1 cell noCPT	IL1B secr inh	DT40 TDP1 CPT
Cc1ccc(S(=O)(=O)/C=C\C#N)cc1	nt	nt	0.67µM	nt	0.6µM
COc1ccc2[nH]c3c(=O)n(Cc4ccc(C(=O)N5CCC(C(N)=O)CC5)cc4)c(=S)[nH]c3c2c1	i	i	29.1µM	i	?
CC(C)C[C@H](NC(=O)c1nc[nH]c1C(=O)N1CCN(c2ccccc2)CC1)C(=O)OC(C)(C)C	i	i	?	i	20.6µM
CCCCn1c(N)c(N(CC(C)C)C(=O)CCCc2nc3ccccc3c(=O)[nH]2)c(=O)[nH]c1=O	i	i	i	i	i
Cc1cc(C(=O)CSc2nnc(-c3ccc(F)cc3)o2)c(C)n1CC1COc2ccccc2O1 (stereo not given)	?	i	?	i	?
CCCN1CCN(CCCNC(=O)c2ccc3c(c2)sc2nc(-c4ccc(OC)cc4)cn23)CC1	nt	nt	1.03µM	nt	1.46µM
c1ccc2nc(-c3cc4ccccc4s3)ccc2c1	nt	nt	i	nt	i
COc1cccc(-c2nc(NCc3cccs3)c3ccccc3n2)c1	nt	nt	i	nt	?
Cc1c(C(=O)N(Cc2ccccc2)C(C)C)oc2ccc(S(=O)(=O)N3CCOCC3)cc12	?	?	i	i	?
C(=C\c1ccnc2ccccc12)/c1cccnc1	nt	nt	13µM	nt	?
CCOc1ccc(S(=O)(=O)n2nc(C)c(S(=O)(=O)N3CCCCC3)c2C)cc1	nt	nt	i	nt	i
COc1ccc(N2CCN(C(=O)c3ccc(COc4ccc([N+](=O)[O-])cc4)o3)CC2)cc1	i	i	10µM	i	10µM
Cc1ccc(C)c(C(=O)COc2ncnc3ccccc23)c1	i	i	?	i	18.4µM
O=c1[nH]c2cc3c(cc2cc1C(c1nnnn1C1CCCC1)N1CCSCC1)OCCO3 (stereo not given)	i	i	18µM	i	23µM
Cn1cc([C@@H]2C[C@H]3CN(Cc4cccc(Cl)c4)C(=O)[C@]34CCCN24)c(-c2ccccc2)n1	i	i	?	-80	?
Cc1cc(NC(=O)c2ccc(Cl)cc2)cc(C)c1OCC(=O)N1CCOCC1	i	i	i	i	i
N#Cc1ccc(S(=O)(=O)N2CCN(C(=O)[C@@H]3CCCN3C(=O)c3cccs3)CC2)cc1	i	i	i	i	i
COc1cccc(Nc2ccc([N+](=O)[O-])c3nonc23)c1	23.1µM	14.6µM	i	i	?
CCCN(CCC)C(=S)NC(=O)c1ccc(Cl)cc1Cl	2.5µM	3.2µM	?	i	18µM
CCc1ccc(/C=C2\SC(N3CCCC3)=NC2=O)cc1	i	i	?	-60.4	i
Cc1cc(C)nc(NC(=NCCc2c[nH]c3ccccc23)NC(=O)Nc2ccccc2)n1	i	i	18.4µM	i	?
O=C1CC(c2ccccc2)=C(c2ccccc2)C1c1ccccc1 (stereo not given)	i	i	?	i	29.1µM
Cc1c(Cl)cccc1-c1ccc(CNCc2ccccn2)o1	i	i	?	?	?

Compound activity as filed in PubChem BioAssay.
